Screening results (PubChem BioAssay)
Shiga inhibitor: Shiga toxin inhibition | Vero cells, Shiga toxin protein synthesis inhibition reporter | 9.2% of 290,000 active | inhibition, % at 38.7 µM; in the data active means inhibition mostly above about 28%, no sharp cut-off; inactive means mostly below about 43%
AMA1-RON2 inh: AMA1-RON2 (P. falciparum) interaction inhibition | 0.2% of 360,000 active | Potency, µM (doses to about 58.2 µM), hits mostly inhibitors | AID 720542 | AlphaScreen AMA1-biotinylated RON2 peptide binding; further: nearly all actives have a fitted effect of over 45% in size
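AMA1 (3D7) with his tag at 25 nM final met compounds first, then biotinylated RON2 peptide at 25 nM; detection used donor plus acceptor beads, 10 µg/mL apiece, read by AlphaScreen after 30 min at room temperature.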
CHX counter: affects cycloheximide protein synthesis inhibition readout, counter-screen | cell reporter, cycloheximide protein synthesis inhibition counterscreen | max response, % | 12% of 300,000 active | AID 2314; in the data active means max response mostly above about 13%, no sharp cut-off; inactive means mostly below about 14%; further: read at 38.3 µM for the half of the compounds with a filed dose
Pf growth 96h: P. falciparum growth inhibition at 96 hour, primary screen for plastid delayed-death inhibitors; P. falciparum luciferase reporter growth, 96 h; Potency, µM (highest dose often 28.7 µM), most hits filed as inhibitors; 6.9% of 320,000 active
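96 h incubation, 37 C, 5% CO2, of luciferase-reporter P. falciparum-infected RBCs (2% hematocrit, 0.05% parasitemia final) with test compounds; endpoint luminescence.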
SARS PLpro yeast: blocks SARS-CoV papain-like protease in a yeast assay | S. cerevisiae expressing SARS-CoV PLpro, growth rescue | Potency, µM (highest dose often 32.9 µM), usual class: activators | 0.19% of 330,000 active | AID 485353; calls by dose curve; further: nearly all actives have a fitted effect of over 55% in size
Pf growth 48h: P. falciparum growth inhibition at 48 hours (one generation); P. falciparum luciferase growth in erythrocytes, 48 h; Potency, µM (top dose mostly 28.7 µM), hits mostly inhibitors; 5.9% of 310,000 active; AID 504832
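Luciferase-expressing P. falciparum in infected erythrocytes (2% hematocrit, 0.1% parasitemia final) in RPMI 1640/0.5% Albumax were exposed to compound for 48 hours at 37 C, 5% CO2; growth read as luminescence.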
Large screens that a line does not name were inactive. Most compounds without a hit are left out; they make up all but 19% or so of the library. Unless noted, the call rests on the fitted dose curve; in most records, active means well fitted curve in the direction sought with a large enough effect; inconclusive means small, poorly fitted or top-dose-only effect, or another doubt; inactive means no such curve, though single readings can be large; an effect the other way counts as inactive or inconclusive.

Cc1ccc([N+](=O)[O-])cc1S(=O)(=O)n1ccnc1C	Pf growth 48h 5.2µM
CC1=C(CCN2CCN(C3CCCC3)C(CCO)C2)C(C)(C)CCC1 (centres undefined)	Pf growth 48h inconclusive
CCc1noc(C)c1C(=O)Nc1nc(-c2cc(C)ccc2C)c(C)s1	Pf growth 96h 10µM, Pf growth 48h inconclusive
O=C(NC(NC(=O)c1ccccc1)C(=O)c1ccccc1)c1ccccc1	Pf growth 96h 2.3µM
CC/C(=N\OC(=O)c1ccc(OC(C)C)cc1)c1ccc(C)cc1	Pf growth 96h 15µM (no result: Pf growth 48h)
CC1=NN(C(N)=S)C(=O)C1N=Nc1ccc(Cl)cc1 (centres undefined)	Shiga inhibitor 76.5, CHX counter 32.6, Pf growth 96h inconclusive, Pf growth 48h inconclusive
CN(C)CCCNc1cc(C(C)(C)C)nc2c(-c3ccc(Cl)cc3)cnn12	Shiga inhibitor 53, CHX counter 40, Pf growth 96h inconclusive, Pf growth 48h inconclusive
OCC1OC(n2cnc3c(NCCc4ccccc4)ncnc32)C(O)C1O (centres undefined)	none (no result: Shiga inhibitor, CHX counter, Pf growth 96h, SARS PLpro yeast, Pf growth 48h)
CC(C)Cn1c(N)c(C(=O)CSc2ncnc3sc4c(c23)CCCC4)c(=O)n(C)c1=O	none
CN1CCN(S(=O)(=O)c2cccc(C(=O)Nc3sc4c(c3C(N)=O)CCCC4)c2)CC1	none (no result: Pf growth 96h)
CCCCC(=O)Nc1ccc(C(=O)N2CCCC(C(=O)OCC)C2)cc1 (centres undefined)	CHX counter 20, Pf growth 48h inconclusive
O=[N+]([O-])c1ccc(N2CCN(c3ccccc3O)CC2)cc1	none
CC(C)c1ccc(NC2=CC(=O)CC(C)(C)C2)cc1	Pf growth 96h 4.7µM
Cc1ccc(/C=N\NC(=O)/C(=C\Nc2nccc(C)n2)NC(=O)c2ccccc2)cc1	none
C=CCNCCCCOc1ccc(OCc2ccccc2)cc1	Shiga inhibitor 59.6, CHX counter 47.9
COc1ccccc1CCNC(=O)C1(C)CC1(Cl)Cl (centres undefined)	CHX counter 15
CC(C)c1ccc(N(CC(=O)NC2CCCC2)C(=O)CCC(=O)Nc2nccs2)cc1	Pf growth 96h inconclusive, Pf growth 48h inconclusive
Cc1ccc(S(=O)(=O)N[C@H](C(=O)OCC(=O)NC(=O)Nc2ccc3c(c2)OCCO3)C(C)C)cc1	CHX counter 19
Cc1cc(NC(=O)c2cc(-c3ccco3)on2)nn1Cc1ccc(Cl)cc1	Pf growth 48h 6.6µM (no result: Pf growth 96h)
Cc1ccc(S(=O)(=O)N2CN(Cc3ccco3)c3nc4ccccc4nc32)cc1	Pf growth 96h inconclusive, Pf growth 48h inconclusive
O=C(Nc1ccc(O)c2c(=O)cc(-c3ccccc3Cl)oc12)c1ccc(Cl)cc1Cl	Pf growth 96h inconclusive
COC(=O)Cn1c(=O)c2c(nc3n2CC(C)CN3c2ccc(C)c(C)c2)n(C)c1=O (centres undefined)	none
CCOC(=O)C1=CN(Cc2cccc(F)c2)S(=O)(=O)N(CC)C1c1ccc(C(F)(F)F)cc1 (centres undefined)	none (no result: Shiga inhibitor, CHX counter, Pf growth 96h, Pf growth 48h)
Cc1c(NC(=O)Nc2ccc3c(c2)OCO3)cccc1[N+](=O)[O-]	Shiga inhibitor 76.5, CHX counter 42.1
O=C(O)Cn1nc(-c2ccccc2)ccc1=O	Pf growth 96h 3.3µM
CCC1Sc2ccc(S(=O)(=O)CCC(=O)Nc3ccc(OC(F)(F)F)cc3)cc2NC1=O (centres undefined)	Pf growth 48h inconclusive
COc1cc(C2C(C(=O)c3cc4ccccc4o3)=C(O)C(=O)N2CCN2CCOCC2)ccc1OCCC(C)C (centres undefined)	Pf growth 96h inconclusive
O=C1NC(=O)C2(CCCC2c2ccccc2)N1 (centres undefined)	none (no result: Shiga inhibitor, CHX counter, Pf growth 96h, SARS PLpro yeast, Pf growth 48h)
Cc1cc(C)c2oc(C(=O)N(Cc3ccccc3)C3CCS(=O)(=O)C3)cc(=O)c2c1 (centres undefined)	Pf growth 96h inconclusive
O=C(/C=C/c1c(F)cccc1Cl)Nc1nc2ccccc2[nH]1	Shiga inhibitor 81, CHX counter 36
CC1(C)CC(=O)C=C(Nc2ccc3c(c2)OCCO3)C1	CHX counter 52
